HT1080-NT tox – kills 2HG-producing HT-1080-NT fibrosarcoma cells; Potency, µM (series often up to 46.1 µM), for the others: at the top dose activity, negative = less viability, usual class: cytotoxic; 360,000 compounds, 1.6% hits; HT-1080-NT fibrosarcoma viability, CellTiter-Glo ATP luminescence, 48 h;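 also: NT is the 2HG producing partner of a matched IDH1 knockdown line; potency is read from the fitted curve at half-maximal effect; 0% = DMSO-treated cells and -100% = media-only wells without cells; nearly all actives have a fitted effect of over 55% in size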
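Fibrosarcoma NT cells, 750 per well in 5% FBS RPMI, were exposed to compound for 48 hours. Viability: CellTiter-Glo luminescence.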
IL-1B inflam inh – blocks inflammasome-driven IL-1 beta release | THP-1 LPS/ATP IL-1B secretion, AlphaLISA, 16 h; stronger effect = lower value | 360,000 compounds, 4.7% hits | AID 743279 | activity change, % at 57.5 µM; in the data active = activity change below about -50%; inconclusive = mostly about -30% to -49%
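THP-1 cells pretreated 1 hr with compounds (up to 57.5 uM final), then stimulated with LPS (250 ng/mL final) plus ATP (1.25 mM final); secreted IL-1B measured by AlphaLISA after 16 hr, decreased signal indicating inhibition.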
ELG1 repair inh – ELG1-dependent DNA repair inhibition; HEK293T ELG1-luciferase reporter, luminescence, 16 h; DNA damage induced by 5-fluorouridine; Potency, µM (titrated, usually from 46.1 µM), inactives show at the top dose activity change, negative = inhibition, usual class: inhibitors; 330,000 compounds, 2.3% hits; AID 504467; also: potency is read from the fitted curve at half-maximal effect; nearly all actives have a fitted effect of over 55% in size
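Reporter activity after DNA damage by 5-fluorouridine is monitored. Compound-treated cells incubate 16 hr at 37 °C, then ONE-Glo is added for 30 min before luminescence reading.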
TDP1 cell CPT – DT40-hTDP1 cell growth loss with CPT. chicken DT40 Tdp1-/-;hTDP1 cells + 20 nM CPT, ATP luminescence, 48 h. Potency, µM (titrated, usually from 46.2 µM), for inactives: at the top dose activity change, negative = growth inhibition, actives largely listed as inhibitors. 420,000 compounds, 12% hits; also: potency is read from the fitted curve at half-maximal effect; nearly all actives have a fitted effect of over 55% in size
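Cell growth measured by CellTiter-Glo luminescence after a minimum 48 h, 37 C compound exposure with 20 nM CPT in Tdp1-knockout DT40 cells stably expressing hTDP1, seeded 400/well; qHTS titration format.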
DT40 TDP1 no CPT – qHTS for Inhibitors of human tyrosyl-DNA phosphodiesterase 1 (TDP1): qHTS in cells in absence of CPT; DT40 Tdp1-/- hTDP1 cells, no CPT, ATP luminescence, 48 h; 420,000 compounds, 15% hits; Potency, µM (titrated, usually from 46.2 µM), for the others: top-dose activity change, negative = growth inhibition, actives largely listed as inhibitors; AID 686978, 2013; also: potency is read from the fitted curve at half-maximal effect; nearly all actives have a fitted effect of over 55% in size
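Compound effects on proliferation are scored in DT40 Tdp1-/-;hTDP1 cells in the absence of CPT. ATP levels (CellTiter-Glo luminescence) are recorded after a ≥48 hr, 37 °C incubation.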
HT1080 IDH1KD tx – toxicity to HT-1080 IDH1 knockdown cells (counter line). Potency, µM (series often up to 46.1 µM), for the others: top-dose activity, negative = toxicity, hits mostly cytotoxic. HT-1080 IDH1 knockdown viability, ATP luminescence, 48 h. 360,000 compounds, 2% hits. AID 686971;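 also: potency is read from the fitted curve at half-maximal effect; 0% = DMSO wells and -100% = cell-free medium wells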
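Using the IDH1-knockdown HT-1080 line run in the same batch and compound series as the NT line, viability after 48 h at 37 °C was determined by CellTiter-Glo luminescence and expressed as % activity.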
* marks the source's active call; other numbers are inactive results; ? = inconclusive; / = no result shown; [ ] = remark or other dose. Sampled rows, rich in hits. Any-hit rate of the full collection: about 19%. Unless noted, calls follow the shape of the dose curve; as a rule, active = well fitted curve in the direction sought with a large enough effect; inconclusive = small, poorly fitted or top-dose-only effect, or another doubt; inactive = no such curve, though single readings can be large; an effect the other way counts as inactive or inconclusive. Unless noted, % is scaled to controls: 0 for no effect and ±100 for the full control effect.

SMILES	HT1080-NT tox	IL-1B inflam inh	ELG1 repair inh	TDP1 cell CPT	DT40 TDP1 no CPT	HT1080 IDH1KD tx
CC(=O)c1cccc(CN2CCC(CO)(CCOc3ccccc3)CC2)c1	-2%	2	4%	-3%	1%	-1%
CC(=O)Nc1ccc(N2C(C(C)=O)=NN(c3ccc(Cl)cc3)C2c2sccc2C)cc1 (stereo unspecified)	?	-7	6%	23µM*	23µM*	7.9µM*
Cc1noc2ncnc(N3CCCC3)c12	-4%	0	-5%	-21%	1%	-1%
CN(C)c1nc(SCC(=O)Nc2ccccc2)nc(N2CCOCC2)n1	-2%	-1	?	3%	-16%	-13%
CC(=O)NC(C)(c1ccccc1)c1nc(-c2cccc(C#N)c2)cs1 (stereo unspecified)	1%	-18	/	?	?	7%
CC(c1ccccc1)n1c(SCC(=O)Nc2ccccc2)n[nH]c1=O (stereo unspecified)	-12%	31	?	3%	-13%	-26%
COc1ccc(NC(=O)CSCC(=O)N(C)Cc2ccc3c(c2)OCCO3)cc1	7%	18	-3%	-4%	-8%	9%
CN(C)CCCN(C(=O)COc1ccccc1)c1nc2cc3c(cc2s1)OCCO3	-1%	-1	?	-7%	-30%	1%
Cc1cccc(N2CCN(C(=O)c3ccc(CNc4c(N5CCC(C)CC5)c(=O)c4=O)cc3)CC2C)c1 (stereo unspecified)	-1%	5	?	21µM*	?	0%
CCNc1ccc(Br)cc(C(=O)/C=C/c2ccccc2Cl)c1=O	?	-104*	/	9.2µM*	10µM*	13µM*
Cn1c(=O)c(-c2cc(F)cc(F)c2)nc2cnc(Oc3cccc(Cl)c3)nc21	/	/	/	6%	-8%	/
COc1ccc(CCNC(=O)c2cccc(Nc3nc4ccccc4nc3-n3nc(C)cc3C)c2)cc1OC	/	/	/	5.2µM*	4.6µM*	/
O=C(Nc1ccccn1)C1CCN(c2ncnc3c2nc2n3CCCCC2)CC1	4%	17	2.6µM*	2.3µM*	?	0%
COc1ccc(Cl)cc1NCc1nnc2n1CCCCC2	/	/	/	-1%	4%	/
CC(C)Nc1nc(NCCN2CCCC2)c2sc(-c3ccccc3)cc2n1	?	/	/	6.5µM*	13µM*	?
O=C(CCS(=O)(=O)c1nc(-c2cccs2)cc(C(F)(F)F)n1)Nc1ccc(F)c(Cl)c1	/	/	/	4.6µM*	9.2µM*	/
CCCN(CC(=O)Nc1ccccc1OC)C(=O)CC1CCCC1	-1%	1	-1%	?	?	0%
CCCC[n+]1ccc(-c2nc3ccc([N+](=O)[O-])cc3[nH]2)cc1	2%	20	?	4%	-24%	5%
Cn1c2c(c(=O)c3ccccc31)CCCC2	21%	-8	8%	4%	-18%	18%
O=C(O)CC(c1ccc(C(F)(F)F)cc1)N1Cc2ccccc2C1=O (stereo unspecified)	0%	31	0%	3%	-3%	5%
Cn1c(=O)c2sccc2n2c(CCCC(=O)NCc3ccccc3)nnc12	/	/	/	-27%	-20%	/
CCCC(=O)Nc1ccc(NC(=O)CCc2ccccc2)cn1	2%	16	-2%	16µM*	16µM*	-7%
Cc1ccc(NC(=S)Nc2cccc3cnccc23)cc1C	-1%	-78*	-22%	?	?	-6%
CC(CCN1CCC(n2nccc2NC(=O)c2ccccc2Cl)CC1)c1ccccc1 (stereo unspecified)	-3%	-5	-15%	?	-2%	-11%
Cc1cccc(OC(=O)c2ccc3c(=O)n4c(nc3c2)CCC4)c1	-2%	-6	/	-2%	-9%	0%
SMILES	HT1080-NT tox	IL-1B inflam inh	ELG1 repair inh	TDP1 cell CPT	DT40 TDP1 no CPT	HT1080 IDH1KD tx
Cc1nc(N2CCCCC2)c2c(-c3cccs3)csc2n1	-10%	14	?	?	?	-19%
O=C(NCC1CC1)C1(C(F)(F)F)C/C(=C\Cc2ccccc2)CCCO1 (stereo unspecified)	10%	15	/	?	?	9%
COc1ccccc1N1C(C)=CC(=C(C#N)c2nc3ccccc3s2)C=C1C	-13%	18	?	8.2µM*	13µM*	-12%
COc1ccc2sc(N(Cc3cccnc3)C(=O)c3cccs3)nc2c1	/	/	/	21µM*	18µM*	/
CCOC(=O)c1cc(-c2ccccc2)sc1NC(=S)Nc1cc(C)ccn1	26%	0	?	?	10µM*	13%
O=C1NC(c2ccco2)Nc2sc3c(c21)CCN(Cc1ccccc1)C3 (stereo unspecified)	-8%	14	-16%	23µM*	16µM*	-2%
COc1ccccc1C(=O)Nc1ccc2c(c1)CCCN2C(=O)c1cccs1	?	?	?	?	21µM*	?
CCOC(=O)c1cc(-c2ccccc2)n(CCCC(=O)Nc2ccc(C)c(Cl)c2)c1C	/	/	/	?	23µM*	/
Cc1cccc(-c2nnn3c2nc(NCc2ccccc2)c2ccccc23)c1	/	/	/	?	21µM*	/
COc1cc2c(cc1NC(=O)CSc1ccccc1)oc1ccccc12	7%	13	?	?	?	13%
COc1ccc(NC(=O)CN(C)S(=O)(=O)c2cnc[nH]2)cc1Cl	14%	25	9%	11%	36%	7%
N#CCC(=O)Nc1ccc(C(=O)OCC(=O)NC2CCCCCC2)cc1	6%	25	13%	-1%	-1%	6%
COC(=O)c1ccc(CSc2ncnc3c2sc2nc(N4CCOCC4)c4c(c23)CCCC4)o1	6%	-12	/	?	18µM*	0%
COc1ccc(-c2cn3c(n2)sc2cc(C(=O)NCCCN4CCN(C)CC4)ccc23)cc1	/	/	/	1.2µM*	1.3µM*	/
Cc1cc(CN(C)C(=O)c2cc(COc3ccc4ncccc4c3)on2)on1	-23%	0	?	7.3µM*	6.5µM*	?
CC1(C)CC(=O)C2=C(C1)OC1=C(C(=O)CC(C)(C)C1)C2c1ccc(O)c([N+](=O)[O-])c1	1%	3	?	?	-12%	4%
C=CCn1c(SCC(=O)c2ccc(O)c(O)c2)nnc1-c1ccc(OC)cc1	1%	52	?	21µM*	16µM*	-2%

Screening results (PubChem BioAssay)
